Experimental findings from PubChem BioAssay are described below.

For assay [1], the system named is Human papillomavirus type 1a protein E7 (residues 44-93). Briefly: small molecules binding HPV E7 44-93 – biochemical, small-molecule microarray, residues 44-93, 635 nm fluorescence, primary screen (AID 1108).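 Also: E7 fragment applied at 1 µg/mL in TBST for 1 h at 4 C; score combines spot fluorescence with its signal to noise ratio.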 The following applies: fluorescence 635 nm, higher = more signal.
Assay [2] can be described thus: hepatitis C replication reporter changes, two-sided – Huh7 cells, luciferase reporter, HCV replication inhibitor project, primary screen (AID 1109).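 Also: huh7 hepatoma cells harbouring a luciferase neomycin HCV replicon reporter; luciferase luminescence as measure of HCV replicon replication; test concentration not given here.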 The following applies: Huh7 HCV replicon luciferase reporter, 48 h; higher = more signal. (A reporter such as luciferase makes a cellular process visible.)
In assay [3] the target is Left-right determination factor 2 (Homo sapiens) (UniProt O00292). Briefly: small molecules binding LEFTY2 protein – biochemical, small-molecule microarray, 635 nm fluorescence scan, primary screen (AID 1110). The following applies: higher = more signal.
Chain of Left-right determination factor 2 (Homo sapiens) (O00292 whole entry, looked up): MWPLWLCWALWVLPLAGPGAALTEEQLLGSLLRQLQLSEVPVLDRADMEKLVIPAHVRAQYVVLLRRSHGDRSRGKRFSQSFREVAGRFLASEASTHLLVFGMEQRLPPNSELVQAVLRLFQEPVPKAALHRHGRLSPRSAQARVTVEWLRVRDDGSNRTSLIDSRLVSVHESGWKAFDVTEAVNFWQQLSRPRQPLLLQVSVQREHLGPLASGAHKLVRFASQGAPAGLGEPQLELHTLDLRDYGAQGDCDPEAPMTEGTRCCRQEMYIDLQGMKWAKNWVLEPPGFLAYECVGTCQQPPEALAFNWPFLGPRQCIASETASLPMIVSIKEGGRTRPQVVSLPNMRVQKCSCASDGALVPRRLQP
In assay [4] the target is Calmodulin-1 (Homo sapiens) (UniProt P0DP23). Briefly: small molecules binding calmodulin-1 with EGTA – biochemical, small-molecule microarray, Cy5-labelled CALM1, profiling panel (AID 1111).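 Also: labelled calmodulin applied in Tris saline Tween buffer holding calcium plus EGTA and DTT.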 The following applies: Cy5-CALM1 binding fluorescence, higher = more signal.
For assay [5] the target is unchanged. Briefly: small molecules binding Ca-loaded calmodulin-1 – biochemical, small-molecule microarray, Cy5-labelled CALM1, plus calcium, artefact control for SMM control-protein annotation, profiling panel (AID 1112).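 Also: score merges spot fluorescence with signal to noise from triplicate slides.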 The following applies: Cy5-CALM1 binding fluorescence, higher = more signal.
Assay [6] in a line: probe aWnt5a binding to arrayed compounds – biochemical, biotinylated probe, 635/667 nm fluorescence, primary screen (AID 1113).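 Also: score merges 667 nm fluorescence intensity with signal-to-noise per printed feature.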 The following applies: small-molecule microarray, higher = more signal.
A short description of assay [7]: probe aShh binding to arrayed compounds – biochemical, biotinylated probe, 635/667 nm fluorescence, primary screen (AID 1114).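 Also: probe is biotin-labelled aShh protein from a stem cell growth factor screen; measures binding of labelled protein to compounds printed on the slide; score merges feature fluorescence at 667 nm with signal-to-noise.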 The following applies: small-molecule microarray, higher = more signal.
The nature of assay [8]: probe aNog binding to arrayed compounds – biochemical, biotinylated probe, 635/667 nm fluorescence, primary screen (AID 1115).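 Also: probe is biotinylated aNog protein used at 0.15 µg/mL for 1 h at 4 C; z-score combines 667 nm fluorescence of each spot with its signal to noise.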 The following applies: small-molecule microarray, higher = more signal.
Assay [9] addresses Torsin-1A-interacting protein 1 (Homo sapiens) (UniProt Q5JTV8). Kind of assay: compound microarray binding of lysate hLAP1 – cell lysate, small-molecule microarray, COS7 lysate, 635/667 nm fluorescence, primary screen (AID 1116). The following applies: 635 nm fluorescence, higher = more signal.
Assay [10] addresses Alpha-bungarotoxin (Bungarus multicinctus) (UniProt P60615). Briefly: compounds binding labelled alpha-BTX control protein – biochemical, small-molecule microarray, Alexa647 label, 635/667 nm fluorescence, artefact control for SMM control protein annotation, profiling panel (AID 1117). The following applies: alpha-BTX-A647 binding fluorescence, higher = more signal.

The structures appear in SMILES notation.

Chain of Torsin-1A-interacting protein 1 (Homo sapiens) (Q5JTV8 whole entry, looked up): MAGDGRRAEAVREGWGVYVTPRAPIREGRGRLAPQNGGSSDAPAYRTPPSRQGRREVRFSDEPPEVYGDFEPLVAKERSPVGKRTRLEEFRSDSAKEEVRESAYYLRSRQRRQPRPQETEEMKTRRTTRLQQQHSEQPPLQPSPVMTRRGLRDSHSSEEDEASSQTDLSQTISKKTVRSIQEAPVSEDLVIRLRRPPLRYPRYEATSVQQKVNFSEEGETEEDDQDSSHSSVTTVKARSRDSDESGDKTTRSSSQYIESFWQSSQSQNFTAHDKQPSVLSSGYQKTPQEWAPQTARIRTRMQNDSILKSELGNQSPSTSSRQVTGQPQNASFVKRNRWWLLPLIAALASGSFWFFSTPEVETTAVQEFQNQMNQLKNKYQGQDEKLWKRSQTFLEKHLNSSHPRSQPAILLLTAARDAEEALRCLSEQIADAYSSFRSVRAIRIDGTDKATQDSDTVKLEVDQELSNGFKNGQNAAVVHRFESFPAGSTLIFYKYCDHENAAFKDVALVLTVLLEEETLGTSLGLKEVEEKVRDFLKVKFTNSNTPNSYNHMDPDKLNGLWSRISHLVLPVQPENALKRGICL
Chain of Alpha-bungarotoxin (Bungarus multicinctus) (P60615 whole entry, looked up): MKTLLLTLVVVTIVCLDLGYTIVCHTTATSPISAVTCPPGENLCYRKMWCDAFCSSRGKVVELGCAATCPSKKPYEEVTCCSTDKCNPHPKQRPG

On to `C=CCNC(=O)[C@H]1[C@@H]2C(=O)O[C@@H](c3ccccc3)[C@@H](c3ccccc3)N2[C@@H](c2ccc(OCCO)cc2)[C@]12C(=O)N(C(=O)OCCOC)c1ccc(C#CCC(C(=O)OC)C(=O)OC)cc12`, for which the composite z-score was 1.41 in [1]; 0.158 in assay [3]; 1.58 in assay [4]; 0.81 in assay [5]; 0.291 in [6]; 2.08 in assay [7]. The composite z-score in assay [8] is 1.42; in assay [9], 2.68; in [10], 1.63. Further, in assay [2], the z-score was -1.54.

For `CC(CO)N1C(=O)[C@@H]2[C@H]3C(=O)OCC=C[C@H]3OC23C=CCN(c2ccc4ccccc4c2)C(=O)[C@@H]13` (stereo not given in full), the composite z-score in [1] is -1.55; in assay [3], -2.64; in assay [4] it was -0.505; in assay [5] it was 0.0117; in [6] it was -0.174; in assay [7], -0.0035. Also, the composite z-score in assay [8] was 0.474; in assay [9], -1.14; in assay [10] it was -0.674. In assay [2], the z-score is -0.418.

Regarding `O=C1N(Cc2ccccc2)Cc2ccccc2C[C@@]12COC(c1ccc(OCCCO)cc1)=N2`, the composite z-score in assay [1] is 1.19; in assay [3], -0.0607; in [4], 0.273; in [5] it was 0.519; in assay [6], -0.043; in assay [7], 0.0287. The composite z-score amounted to 1.09 in assay [8], 0.724 in assay [9] and 0.491 in [10]. This compound showed a z-score in assay [2] of -3.52.

`CCCC=C(CCC)[C@@H](NC(=O)c1ccc(C(=O)OC)cc1)c1ccc(C(=O)OC)cc1`: the composite z-score in assay [1] is 0.981; in assay [3], -0.634; in [4], 1.48; in [5], 1.06; in [6], 0.313; in assay [7], 1.45. Further, the composite z-score in assay [8] was -0.316; in assay [9] it was 0.253; in [10] it was -0.037. Also, the z-score in assay [2] was -0.682.

As for `CC(C)(C)OC(=O)N1[C@@H](C=C(Br)Br)COC1(C)C`, the composite z-score in assay [1] was 0.943; in assay [3], 0.514; in assay [4] it was -0.177; in assay [5], -0.41; in [6], -0.0944; in assay [7], -0.167. In addition, the figures for the composite z-score in assay [8], in assay [9] and in assay [10] were 0.0051, 1.29 and 0.398, respectively. The compound also came in with a z-score in assay [2] of -0.213.

On to `COc1cc2c(cc1O)C(C)N(Cc1sc3ccccc3c1Cl)CC2` (stereo not given), for which the composite z-score in [1] is -1.91; in [3], -1.41; in [4], 1.23; in assay [5], 0.869; in [6], -0.117; in assay [7], 0.075. For the same compound, the composite z-score in [8] was 0.426; in [9], -0.216; in assay [10] it was 0.201. In addition, the z-score in [2] is -0.728.

Turning to `CC[C@@H]1C=C(C(=O)O)[C@H](c2cccc(Cl)c2)N1S(=O)(=O)c1ccc(C)cc1`, the composite z-score in assay [1] was 1.2; in assay [3], -0.8; in assay [4] it was 0.875; in [5], 0.0755; in assay [6], -0.0758; in assay [7], 0.14. For the same compound, the composite z-score in assay [8] amounted to 0.527; in assay [9] it was 1.09; in assay [10] it was 0.105. The z-score in [2] was -0.54.

For `CN1C(=O)C2C=CC(C(O)c3cccs3)N(N(c3ccccc3)c3ccccc3)C2C1=O` (stereo not given), the composite z-score in assay [1] is 1.28; in assay [3] it was -0.632; in assay [4] it was 1.07; in [5], 0.831; in assay [6], 0.143; in assay [7], 0.131. Besides, the composite z-score in assay [8] was -0.267; in [9] it was 0.713; in assay [10], 1.79. This compound registered a z-score in assay [2] of 0.053.

Turning to `CC(C)C[C@@H]1NC(=O)[C@H]2C[C@@H](C(=O)O)[C@@H](c3cccc(OCCO)c3)N2C1=O`, the composite z-score is -0.239 in assay [1]; 0.779 in assay [3]; -0.418 in assay [4]; -0.2 in assay [5]; -0.0704 in [6]; -0.0289 in [7]. For the same compound, the composite z-score in assay [8] is -0.0503; in assay [9], 0.884; in assay [10] it was 0.209. The z-score in assay [2] is 2.62.

For `CCOC(=O)C1=C[C@@H](C(C)(C)C)N(S(=O)(=O)c2ccc(C)cc2)[C@H]1c1ccc(OC)cc1`, the composite z-score in [1] came out at 1.34; in [3], 0.535; in assay [4], 1.49; in [5] it was 0.577; in assay [6], 0.0279; in [7], 0.216. Further, the results for the composite z-score in assay [8], in assay [9] and in [10] were -0.397, 1.97 and 1.14, respectively. The same compound had a z-score in assay [2] of -2.36.

For the compound `CCOC(=O)C[C@H]1[C@H](OC(=O)c2cc3ccccc3oc2=O)[C@@H](NC(=O)Cc2ccc(OC)cc2)c2cc(OCCCO)ccc2N1C(=O)Cc1ccc(OC)cc1`, the composite z-score in assay [1] is 0.351; in [3] it was 0.594; in assay [4], -0.326; in assay [5], -0.54; in assay [6] it was -0.096; in assay [7] it was -0.145. Further, the composite z-score in [8] is -0.0428; in assay [9], 0.0475; in assay [10] it was 0.329. The compound further showed a z-score in assay [2] of -1.73.

Regarding `COCCCNC(=O)[C@@]1(Cc2ccccc2I)c2ccccc2C(=O)N(Cc2ccccc2C(F)(F)F)[C@H]1c1ccc(CO)cc1`, the composite z-score in assay [1] was 1.1; in [3], -2.26; in assay [4], -0.285; in assay [5] it was -0.664; in [6] it was -0.136; in [7], -0.0848. The composite z-score was 0.2 in assay [8], -0.0065 in assay [9] and -0.458 in assay [10]. The same compound came in with a z-score in assay [2] of -0.594.

Turning to `CC1(C)OB(/C=C\CC(OC(=O)c2ccncc2)c2ccccc2)OC1(C)C` (stereo not given), the composite z-score in [1] is 0.0565; in assay [3], -1.46; in [4] it was -2.58; in [5], -2.34; in [6], -0.124; in assay [7], 0.0469. The composite z-score in assay [8] is -0.76; in [9], 0.161; in [10] it was -0.778. Also, the z-score in assay [2] is -0.382.

Regarding `CN1C(=O)C2C=CC(C(O)c3ccc([N+](=O)[O-])cc3)N(Nc3ccccc3)C2C1=O` (stereo not given), the composite z-score in [1] is 1.41; in assay [3], -0.258; in [4] it was 2.04; in assay [5], 0.843; in [6], 0.0968; in assay [7], 1.01. For the same compound, the composite z-score in assay [8] is 1.53; in assay [9] it was 0.0788; in [10], 1.44. This compound came in with a z-score in assay [2] of 0.514.

Consider `COCCOC(=O)N1C(=O)[C@@]2(c3cc(C#CC4(O)CCCCCC4)ccc31)[C@H](C(N)=O)[C@H]1C(=O)O[C@H](c3ccccc3)[C@H](c3ccccc3)N1[C@@H]2c1ccc(OCCO)cc1`, for which the composite z-score in assay [1] is 0.688; in [3], 0.73; in assay [4], 1.49; in assay [5], 0.527; in assay [6], -0.0364; in assay [7] it was 0.407. Moreover, the composite z-score in [8] turned out to be 0.176; in [9], 0.883; in assay [10], 1.61. The compound also displayed a z-score in assay [2] of -2.61.

Take `C[C@]1(C(=O)O)c2ccccc2C(=O)N(Cc2cc(C(F)(F)F)cc(C(F)(F)F)c2)[C@H]1c1ccc(CO)cc1`: the composite z-score in assay [1] is 0.966; in [3], -0.255; in assay [4] it was -0.076; in [5] it was -1.16; in assay [6] it was -0.145; in [7] it was -0.214. For the same compound, the composite z-score is 0.081 in assay [8], -0.0827 in assay [9] and 0.764 in assay [10]. In assay [2], the z-score was 1.07.

With `C=C(C)C1CN([C@H](CO)c2ccccc2)C(=O)/C1=C\c1ccccc1` (stereo not given in full), the composite z-score is -0.165 in [1]; 0.241 in assay [3]; -0.565 in assay [4]; -0.754 in assay [5]; -0.144 in assay [6]; -0.289 in assay [7]. In addition, the composite z-score was 0.172 in assay [8], 0.189 in [9] and -0.173 in [10]. The compound further returned a z-score in assay [2] of -1.56.

For `CN1C(=O)C2C=CC(C(O)c3ccc(I)cc3)N(N(c3ccccc3)c3ccccc3)C2C1=O` (stereo not given), the composite z-score in [1] was -0.802; in assay [3], -0.953; in assay [4], 0.95; in assay [5], -0.0638; in assay [6] it was -0.0735; in assay [7], 0.0469. Further, the composite z-score in assay [8] is 0.878; in assay [9], -0.119; in assay [10] it was 0.98. The same compound came in with a z-score in assay [2] of -1.55.
